The text below walks through data of PubChem BioAssay.

Experiment [1] can be described thus: inhibitors of TNFa-induced NFkB p65 translocation, primary screen, imaging, HUVEC, MLSMR starter and 10KST1 sets (AID 438;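 active means inhibition above 20% together with a positive visual image hit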;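 further: compound added about 3h40 before a 20 min TNFalpha stimulation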;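 on inhibition: signal is the nuclear over cytoplasmic p65 intensity ratio per well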). Particulars: HUVEC TNFa-induced p65 nuclear translocation; cell count: measured here: nuclei count (cytotoxicity indicator), at 2.08 µM; inhibition: at 2 µM, stronger effect = higher value, 0% TNFa-plus-vehicle, 100% no-TNFa wells.
Experiment [2] is described as follows: reduction of polyQ htt aggregates in cells – imaging, exon1htt(103Q)mCFP cells, high-content imaging, primary screen (AID 483;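 active means visual image review flags a hit and inhibition of aggregation exceeds 20%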;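 further: compound exposure lasted 3 days before fixation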;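 on nuclei count: percent of the per-plate median nuclei count of sample wells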). Particulars: exon1htt(103Q)mCFP cell line, aggregate imaging, at 2 µM; inhibition of aggregation: stronger effect = higher value; nuclei count: measured here: cell count, toxicity.
Experiment [3] in a line: endothelial E-selectin expression blockers – imaging, HUVEC, immunofluorescence, MLSMR starter and 10KST1 sets, primary screen (AID 487;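 active means visually confirmed hit in the image check and inhibition above 20%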;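 on inhibition: signal is fraction of cell area covered by stained E-selectin grains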;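 on nuclei count: 100% = median nuclei count of all wells on the same plate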). Particulars: HUVEC TNFalpha-induced E-selectin immunofluorescence imaging, at 2 µM; inhibition: stronger effect = higher value; nuclei count: measured here: cell number, toxicity.
Experiment [4] concerns the target Voltage-gated potassium channel subunit beta-2 (Rattus norvegicus) (UniProt P62483). Nature of the experiment: inhibitors of rat Kvbeta2 reductase activity – biochemical, NADPH fluorescence, primary screen (AID 622;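 active means fluorescence slope higher than the sample average by over 3 SD, cut at about -0.22 in these data, passing the limit was not always enough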;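 further: slope of raw intensity against log time taken from 70 to 1610 s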). Particulars: recombinant KvBeta, 4-cyanobenzaldehyde reduction, at 10 µM, stronger effect = higher value.
Experiment [5] has the same target. The experiment is described as follows: enhancers of rat Kvbeta2 NADPH turnover – biochemical, NADPH fluorescence, primary screen (AID 623;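 active means NADPH fluorescence slope more negative than the mean of all samples by about 3 SD, 99.7% confidence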;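 further: fluorescence intensity change per second fitted from 20 to 320 s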). Particulars: Recombinant KvBeta, NADPH fluorescence decrease slope, 10 min; at 10 µM; stronger effect = lower value.
In experiment [6] the target is Alpha-2C adrenergic receptor (Homo sapiens) (UniProt P18825). The experiment is described as follows: compounds altering alpha2C-coupled GIRK flux – cell-based, HEK293 alpha2C/GIRK1/2, thallium flux, primary screen (AID 624;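 active means fluorescence slope after compound addition differing from the mean of all screened samples at 99.7% confidence, in either direction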;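 further: slope of fluorescence ratio to pre-addition baseline per second over 15 to 24 s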). Conditions: thallium flux BTC fluorescence, at 10 µM, actives lie on both sides.
Alpha-2C adrenergic receptor (Homo sapiens), sequence (P18825 whole entry, looked up): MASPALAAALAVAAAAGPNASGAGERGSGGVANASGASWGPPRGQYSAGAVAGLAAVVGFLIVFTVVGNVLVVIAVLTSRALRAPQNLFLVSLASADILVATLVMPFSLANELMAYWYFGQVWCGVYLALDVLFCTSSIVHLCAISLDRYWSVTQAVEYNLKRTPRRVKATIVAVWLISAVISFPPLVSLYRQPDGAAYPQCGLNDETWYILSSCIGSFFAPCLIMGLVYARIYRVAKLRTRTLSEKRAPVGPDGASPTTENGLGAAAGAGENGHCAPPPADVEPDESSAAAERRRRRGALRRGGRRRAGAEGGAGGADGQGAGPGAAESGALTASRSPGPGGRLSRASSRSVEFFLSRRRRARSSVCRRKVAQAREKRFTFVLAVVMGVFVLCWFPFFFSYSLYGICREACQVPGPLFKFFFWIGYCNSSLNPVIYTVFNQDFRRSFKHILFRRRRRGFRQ
Experiment [7] in a line: blockers of RIG-like receptor reporter activation – cell-based, Sendai virus stimulus, luciferase, 10K MLSCN set, TLR/RLR signaling modifier project, primary screen (AID 602276;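 active means inhibition at or above 50% at 10 µM; inactive means inhibition below 50%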;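 further: firefly luciferase from ISG56 promoter only with Renilla not read in this screen; 0% = Sendai virus plus DMSO and 100% = medium plus DMSO without virus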). Conditions: HEK293 RL24 IRF3 luciferase reporter, at 10 µM, stronger effect = higher value. In general terms: Reporter assays use an easily measured gene product as a stand-in for the process of interest.
Experiment [8] can be described thus: TLR3 IRF3 reporter activation blockers – cell-based, poly I:C stimulus, luciferase, 10K MLSCN set, primary screen (AID 602277). Conditions: HEK293-TLR3 RL24 IRF3 luciferase reporter, at 10 µM, stronger effect = higher value.

Molecules are shown by their SMILES. Calls of active or inactive are those of the source.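 How the source made its calls, unless noted: active means inhibition of the reporter signal at or above 50%; inactive means inhibition below 50%.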

Voltage-gated potassium channel subunit beta-2 (Rattus norvegicus), sequence (P62483 whole entry, looked up): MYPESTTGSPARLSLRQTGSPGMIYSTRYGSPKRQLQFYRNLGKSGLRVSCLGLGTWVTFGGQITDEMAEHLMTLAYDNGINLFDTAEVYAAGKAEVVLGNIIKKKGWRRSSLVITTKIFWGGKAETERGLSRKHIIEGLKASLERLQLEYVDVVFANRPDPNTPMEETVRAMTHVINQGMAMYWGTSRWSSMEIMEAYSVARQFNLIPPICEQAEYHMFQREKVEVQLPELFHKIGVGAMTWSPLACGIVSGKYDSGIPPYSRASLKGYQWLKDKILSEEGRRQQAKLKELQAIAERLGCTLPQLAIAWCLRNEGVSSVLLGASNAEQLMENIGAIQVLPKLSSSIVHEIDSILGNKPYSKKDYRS

The term inhibition denotes the change of the read-out against control, counted positive when it falls. As to `CCCCc1nccn1CCn1ccnc1CCCC`, the cell count in experiment [1] came to 514. Besides, the inhibition in experiment [1] is -5% (inactive); in experiment [3] it was -75% (inactive); in experiment [7], 26.7% (inactive); in experiment [8] it was 25.7% (inactive). Besides, the inhibition of aggregation in experiment [2] is 53.1% (active). Also, the nuclei count is 75% in experiment [2] and 108% in experiment [3]. In experiment [4], the fluorescence slope was -0.489 (inactive). Also, the NADPH fluorescence slope in experiment [5] is 1.9e-05 (inactive). Besides, in experiment [6], the slope was 0.00472 (inactive).
With `CCC(C(=O)O)n1c(C(F)(F)F)nc2ccccc21` (centres undefined), the cell count in experiment [1] came to 717. The inhibition is -29.6% (inactive) in experiment [1], -6.3% (inactive) in experiment [3], 7.44% (inactive) in experiment [7] and 14.4% (inactive) in experiment [8]. Also, the inhibition of aggregation in experiment [2] is 4.1% (inactive). The nuclei count in experiment [2] was determined as 103%; in experiment [3] it was 108%. Also, the fluorescence slope in experiment [4] was -0.558 (inactive). The NADPH fluorescence slope in experiment [5] was -2.1e-05 (inactive). For the same compound, the slope in experiment [6] was 0.00512 (inactive).
For the compound `Cc1c(C(=O)OCC(C)(C)CN(C)C)oc2ccccc12`, the cell count in experiment [1] came to 428. Besides, the inhibition in experiment [1] is -3.3% (inactive); in experiment [3], -39.5% (inactive); in experiment [7] it was -31.4% (inactive); in experiment [8], -27.6% (inactive). In addition, the inhibition of aggregation in experiment [2] was -15.2% (inactive). Besides, the figures for the nuclei count in experiment [2] and in experiment [3] were 107% and 118%, respectively. Moreover, the fluorescence slope in experiment [4] was -0.328 (inactive). Besides, in experiment [5], the NADPH fluorescence slope was 2.8e-05 (inactive). Also, the slope in experiment [6] was 0.00529 (inactive).
As for `Cc1nc(NC(=O)c2ccccc2)sc1-c1csc(NCc2ccco2)n1`, the cell count in experiment [1] came to 301. The inhibition in experiment [1] was -2.4% (inactive); in experiment [3], -13% (inactive); in experiment [7], 5.26% (inactive); in experiment [8], -13.8% (inactive). Further, the inhibition of aggregation in experiment [2] is 0% (inactive). In addition, the nuclei count in experiment [2] came out at 121%; in experiment [3], 113%. For the same compound, the fluorescence slope in experiment [4] was -0.185 (inactive). Further, the NADPH fluorescence slope in experiment [5] is -1.9e-05 (inactive). The slope in experiment [6] is 0.0038 (inactive).
`CC1CN(c2nc(-c3ccccc3)nc3ccccc23)CC(C)O1` (centres undefined): the cell count in experiment [1] amounted to 407. For the same compound, the inhibition in experiment [1] is -6% (inactive); in experiment [3], -29.4% (inactive); in experiment [7], 12% (inactive); in experiment [8], 22% (inactive). In addition, the inhibition of aggregation in experiment [2] was -1.5% (inactive). The figures for the nuclei count in experiment [2] and in experiment [3] were 99.3% and 114%, respectively. Moreover, in experiment [4], the fluorescence slope is -0.333 (inactive). Moreover, the NADPH fluorescence slope in experiment [5] is -5.3e-05 (inactive). Also, the slope in experiment [6] was 0.00612 (inactive).
For the compound `CCc1ccc(CN(C)CCc2ccccn2)cc1`, the cell count in experiment [1] amounted to 590. Further, the inhibition in experiment [1] was -7.7% (inactive); in experiment [3], -61.6% (inactive); in experiment [7] it was 5.44% (inactive); in experiment [8], 7.65% (inactive). The inhibition of aggregation in experiment [2] was 7.2% (inactive). The nuclei count in experiment [2] is 108%; in experiment [3], 94%. Further, in experiment [4], the fluorescence slope was -0.482 (inactive). Besides, in experiment [5], the NADPH fluorescence slope is -0.000258 (inactive). Further, the slope in experiment [6] is 0.00499 (inactive).
As for `Cc1cc(-n2c(C)cc(C(=O)CSc3nnnn3-c3ccc(Cl)cc3)c2C)no1`, the cell count in experiment [1] was 415. In addition, the inhibition is 4.2% (inactive) in experiment [1], -55.8% (inactive) in experiment [3], 9.68% (inactive) in experiment [7] and 13.2% (inactive) in experiment [8]. For the same compound, the inhibition of aggregation in experiment [2] is 2.2% (inactive). Besides, the nuclei count in experiment [2] stood at 94%; in experiment [3] it was 109%. Further, in experiment [4], the fluorescence slope is -0.403 (inactive). Further, the NADPH fluorescence slope in experiment [5] was -3.2e-05 (inactive). In addition, the slope in experiment [6] is 0.00589 (inactive).
In the case of `CCCn1cc(C(CC(=O)O)C(=O)O)c2ccccc21` (centres undefined), in experiment [1], the cell count is 319. In addition, the inhibition is 0.2% (inactive) in experiment [1], -112% (inactive) in experiment [3], 13.9% (inactive) in experiment [7] and 17.2% (inactive) in experiment [8]. For the same compound, the inhibition of aggregation in experiment [2] was 11% (inactive). In addition, the nuclei count in experiment [2] was 97.5%; in experiment [3], 126%. In experiment [4], the fluorescence slope is -0.399 (inactive). In addition, the NADPH fluorescence slope in experiment [5] is -3.1e-05 (inactive). The slope in experiment [6] was 0.00576 (inactive).
Regarding `NCCCCCc1nnc(SC/C=C/c2ccccc2)o1`, in experiment [1], the cell count stood at 396. The inhibition in experiment [1] was -9.8% (inactive); in experiment [3], 20.9% (inactive); in experiment [7], 14.3% (inactive); in experiment [8], 12.7% (inactive). The inhibition of aggregation in experiment [2] is 3% (inactive). Besides, the nuclei count in experiment [2] was 69.1%; in experiment [3], 94%. Also, the fluorescence slope in experiment [4] is -0.488 (inactive). The NADPH fluorescence slope in experiment [5] was -4.2e-05 (inactive). Further, in experiment [6], the slope was 0.00602 (inactive).
For the compound `CCOc1ccc(N2C(N)=NC(N)=NC2(C)C)cc1`, in experiment [1], the cell count was 401. The inhibition was 2.5% (inactive) in experiment [1], -19.5% (inactive) in experiment [3], 11.2% (inactive) in experiment [7] and 26.1% (inactive) in experiment [8]. Moreover, the inhibition of aggregation in experiment [2] was 5.2% (inactive). In addition, the nuclei count in experiment [2] amounted to 103%; in experiment [3] it was 105%. Besides, in experiment [4], the fluorescence slope was -0.644 (inactive). In addition, the NADPH fluorescence slope in experiment [5] was 5.9e-05 (inactive). Moreover, the slope in experiment [6] is 0.00717 (inactive).
`c1ccc(CC2CCN(C(c3cccs3)c3nnnn3C3CCCC3)CC2)cc1` (centres undefined): the cell count in experiment [1] was determined as 743. In addition, the inhibition is -37.8% (inactive) in experiment [1], -31.1% (inactive) in experiment [3], -0.349% (inactive) in experiment [7] and 20.3% (inactive) in experiment [8]. Besides, in experiment [2], the inhibition of aggregation was 7.1% (inactive). Further, the nuclei count in experiment [2] came out at 108%; in experiment [3] it was 99.9%. For the same compound, in experiment [4], the fluorescence slope is -0.558 (inactive). In addition, the NADPH fluorescence slope in experiment [5] was 3.9e-05 (inactive). Besides, the slope in experiment [6] was 0.00517 (inactive).
As to `CCc1nc(NCCCN2CCOCC2)c2oc3ccccc3c2n1`, in experiment [1], the cell count was 573. The inhibition was -4.4% (inactive) in experiment [1], -55.2% (inactive) in experiment [3], 17.6% (inactive) in experiment [7] and 25.2% (inactive) in experiment [8]. Also, the inhibition of aggregation in experiment [2] is -12.6% (inactive). In addition, the nuclei count in experiment [2] was 106%; in experiment [3] it was 103%. Moreover, in experiment [4], the fluorescence slope is -0.465 (inactive). Besides, the NADPH fluorescence slope in experiment [5] was -3.3e-05 (inactive). Also, in experiment [6], the slope is 0.00535 (inactive).
Regarding `CC1Cc2nc(SCC(=O)Nc3nccs3)n(C)c(=O)c2S1` (centres undefined), the cell count in experiment [1] amounted to 584. The inhibition was 12% (inactive) in experiment [1], -23.5% (inactive) in experiment [3], 11.6% (inactive) in experiment [7] and 28.2% (inactive) in experiment [8]. Besides, the inhibition of aggregation in experiment [2] was 12.8% (inactive). Further, the figures for the nuclei count in experiment [2] and in experiment [3] were 109% and 111%, respectively. In addition, the fluorescence slope in experiment [4] is -0.539 (inactive). Also, the NADPH fluorescence slope in experiment [5] is -2.7e-05 (inactive). Also, the slope in experiment [6] was 0.00648 (inactive).
On to `CCOC(=O)N1CCC(Nc2nc3ccccc3n3cnnc23)CC1`, for which the cell count in experiment [1] came to 501. For the same compound, the inhibition in experiment [1] is -6.9% (inactive); in experiment [3] it was -35.1% (inactive); in experiment [7], 7.19% (inactive); in experiment [8], 18.1% (inactive). Moreover, the inhibition of aggregation in experiment [2] is -21.2% (inactive). The nuclei count in experiment [2] came out at 59.5%; in experiment [3] it was 117%. Further, the fluorescence slope in experiment [4] is -0.581 (inactive). Also, in experiment [5], the NADPH fluorescence slope is -8.8e-06 (inactive). Moreover, in experiment [6], the slope is 0.00645 (inactive).
